In the library only some 2.3% were active in any assay of this set; here they are far more common.
Glioma ERSR ind – inducers of ER stress response in human glioma cells; U87-MG GRP78 promoter luciferase reporter, 16 h; Potency, µM, actives largely listed as activators; actives 0.02% (n = 420,000); note: series mostly up to about 76 µM; nearly all actives have a fitted effect of over 35% in size
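ERSR induction read as luciferase luminescence (Bright-Glo, 10 min at room temperature) in stably transfected human U87-MG glioma cells exposed to compounds for 16 h, using GRP78 as sensor.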
GLP-1R inv ag – GLP-1 receptor (human) inverse agonism | actives 1.6% (n = 410,000) | AID 624417 | HEK293 GLP-1R CRE-luciferase, luminescence, 24 h; GLP-1R form is constitutively active | Potency, µM (top dose mostly 38.3 µM), hits mostly inhibitors; note: nearly all actives have a fitted effect of over 55% in size
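Constitutively active GLP-1R drives a cAMP-responsive luciferase in stably transfected HEK293 cells; test compounds are added after overnight (12 h) attachment and left 24 hr, and signal loss in luminescence marks inhibition.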
GLP1R ag – activates the human GLP-1 receptor; P43220; HEK293 GLP-1R CRE-luciferase, luminescence, 4-6 h; cells express a hypersensitive GLP-1R form; Potency, µM (series often up to 45.6 µM), actives largely listed as activators; actives 0.007% (n = 380,000); AID 624172
ALOX12 inh – blocks human arachidonate 12S-lipoxygenase. purified 12hLO, xylenol orange hydroperoxide absorbance. Potency, µM (top dose mostly 108 µM), most hits filed as inhibitors. actives 1.1% (n = 580,000). AID 1671190
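Purified human 12hLO at 150 nM in 25 mM Hepes, 0.01% Triton X-100, pH 7.0, preincubated 15 min at room temperature with compound. Reaction started with 40 uM arachidonic acid, 30 min at room temperature. Hydroperoxide measured by Fe-xylenol orange, 573/405 nm absorbance ratio.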
GLS inhibitor – inhibitors of human glutaminase (GLS); O94925; GLS enzymatic activity, qHTS titration; Potency, µM (highest dose often 45.5 µM), actives largely listed as inhibitors; actives 0.21% (n = 410,000)
Target sequence (O94925 whole entry, looked up): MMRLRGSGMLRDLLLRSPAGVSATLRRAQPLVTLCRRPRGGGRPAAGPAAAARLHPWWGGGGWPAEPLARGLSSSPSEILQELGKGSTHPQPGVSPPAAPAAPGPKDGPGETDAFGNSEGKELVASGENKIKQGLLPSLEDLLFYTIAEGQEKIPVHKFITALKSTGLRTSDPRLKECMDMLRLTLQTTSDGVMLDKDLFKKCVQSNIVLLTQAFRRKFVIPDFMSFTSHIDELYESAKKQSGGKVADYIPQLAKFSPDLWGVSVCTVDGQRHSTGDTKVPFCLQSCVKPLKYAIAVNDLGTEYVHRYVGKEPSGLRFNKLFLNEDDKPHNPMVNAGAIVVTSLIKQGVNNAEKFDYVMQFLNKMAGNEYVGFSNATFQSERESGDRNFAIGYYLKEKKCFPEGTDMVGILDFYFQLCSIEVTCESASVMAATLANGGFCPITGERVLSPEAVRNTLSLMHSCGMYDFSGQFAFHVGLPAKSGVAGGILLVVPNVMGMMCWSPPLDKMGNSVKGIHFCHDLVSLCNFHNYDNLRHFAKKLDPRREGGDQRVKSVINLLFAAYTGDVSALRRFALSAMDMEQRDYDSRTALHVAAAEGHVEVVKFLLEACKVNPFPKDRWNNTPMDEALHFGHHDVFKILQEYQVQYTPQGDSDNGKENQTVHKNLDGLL
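Assay buffer: 45 mM KH2PO4 pH 8.2, 0.02% Tween-20. hKGA acts on L-glutamine (1 mM solution added); product glutamate is reported by an oxidase/peroxidase Amplex Red coupling, with fluorescence taken at baseline and 30 min.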
PTHR1 agonist – agonists of human PTHR1 parathyroid hormone receptor | Potency, µM (doses to about 115 µM), usual class: activators | HEK293 GP2 PTHR1 cells, GloSensor cAMP luminescence, 1 h | actives 0.075% (n = 410,000) | AID 743266 | Q03431; note: nearly all actives have a fitted effect of over 55% in size
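HEK-293-derived GP2 cells expressing PTHR1 and a GloSensor cAMP reporter, 3,000/well, plated overnight, given luciferin plus IBMX (each 0.5 mM as added) for 1 h at 37 °C, then compound for 1 h at 37 °C. Luminescence was read after 15 min at room temperature.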
A number is an active result; i = inactive; ? = inconclusive; nt = no result shown; ! = not confirmed by another sample. Calls come from the whole dose curve; as a rule, active = well fitted curve in the direction sought with a large enough effect; inconclusive = small, poorly fitted or top-dose-only effect, or another doubt; inactive = no such curve, though single readings can be large; an effect the other way counts as inactive or inconclusive.

SMILES | Glioma ERSR ind | GLP-1R inv ag | GLP1R ag | ALOX12 inh | GLS inhibitor | PTHR1 agonist
Cc1nccn1CCN(C)c1ccc(-c2nc(COc3ccccc3)no2)cn1 | nt | nt | nt | i | nt | nt
Cc1ccc(Cn2cc(/C=N/Nc3ccc([N+](=O)[O-])cn3)c3ccccc32)cc1 | i | 11µM | i | i | i | i
COc1ccccc1C(c1nnnn1CCc1ccccc1)N1CCCCCC1 (configuration not stated) | i | 11µM | i | i | i | i
O=C(NC1CCCC1)c1cc2nc(-c3ccco3)cc(C(F)(F)F)n2n1 | i | i | i | i | i | i
O=C(CC(c1ccc(Cl)cc1)c1c[nH]c2ccc([N+](=O)[O-])cc12)N1CCOCC1 (configuration not stated) | nt | nt | nt | 8.91µM | nt | nt
COc1ccc(OC)c(N2C(=O)[C@@H]3C(c4ccccc4Cl)=NO[C@@H]3C2=O)c1 | i | i | i | ? | 11µM | i
COC(=O)C1=C(C)N(Cc2ccc(Br)cc2)C(=S)NC1c1ccc(OC)cc1 (configuration not stated) | nt | nt | nt | 45µM | nt | nt
OC1CCCN(c2ccc(-c3nc(-c4cccc(C(F)(F)F)c4)no3)cn2)C1 (configuration not stated) | nt | nt | nt | i | nt | nt
COc1ccccc1-c1nccc(NCc2cccs2)n1 | i | nt | nt | 12.6µM | nt | nt
CCOc1ccccc1/C=C(/C#N)C(=O)c1cccc(OC)c1 | nt | nt | nt | i | nt | nt
CCNC(=S)N/N=C/c1cn(Cc2ccc(F)cc2)c2ccccc12 | i | ? | i | 40µM | i | i
CC(C)CN1CC(=O)N2C(c3ccccc3)c3[nH]c4ccccc4c3C[C@H]2C1=O (some centres not stated) | i | 10µM | i | i | i | i
CCCCNC(=O)CC(c1cccc([N+](=O)[O-])c1)c1c[nH]c2ccccc12 (configuration not stated) | nt | nt | nt | i | nt | nt
CN(/C=C/C(=C/C=[N+](C)c1ccccc1)OCCCS(=O)(=O)[O-])c1ccccc1 | i | i | i | ? | i | i
Cc1cccc(-n2ncc3c(N4CCCCCC4)ncnc32)c1 | i | i | nt | i | i | i
C[c-]1[c-](C)[c-](C)[c-](C)[c-]1C.[Fe].c1cc2nccc(N3CCCC3)[c-]2c1 (configuration not stated) | i | i | i | i | 13µM! | i
N#Cc1c(N)n(-c2ccc(N)cc2)c2nc3ccccc3nc12 | i | i | i | i | i | i
CCOC(=O)Nc1cccc(C#N)c1 | nt | nt | nt | i | nt | nt
Cc1[nH]c2ccccc2c1C1(O)C(=O)N(Cc2ccccc2)c2ccc(Br)cc21 (configuration not stated) | i | ? | i | ? | i | i
CCc1nc2nc(C)c(NS(=O)(=O)c3cccs3)c(=O)n2[nH]1 | i | i | i | 6.3µM | i | i
Fc1ccc(Nc2ncncc2-c2ccoc2)cc1 | i | nt | nt | 40µM | nt | nt
Cc1c(Cc2ccccc2)c(=O)oc2cc(O)ccc12 | i | ? | i | i | i | i
C=CCOc1ccc(C(=O)Nc2ccccc2-c2ccccc2)cc1 | nt | nt | nt | i | nt | nt
COc1cc(NC(=O)CSCc2ccc(Cl)cc2)c(C(=O)O)cc1OC | i | i | i | i | i | i
O=C(CC1CCCCC1)Nc1ccc2c(c1)-c1ccccc1C2 | nt | nt | nt | i | nt | nt
SMILES | Glioma ERSR ind | GLP-1R inv ag | GLP1R ag | ALOX12 inh | GLS inhibitor | PTHR1 agonist
CCCCc1ccc(C2C3=C(CC(C)(C)CC3=O)NC3=C2C(=O)c2ccccc23)cc1 (configuration not stated) | i | 3.5µM | i | i | i | i
CCN(CC)/C(Sc1ccccc1)=C(\C(Cl)=C(Cl)Cl)[N+](=O)[O-] | i | i | i | i | i | i
Cc1nc(-n2ccc3nc4ccn(C5CCCCCC5)c(=O)c4cc3c2=O)n[nH]1 | nt | nt | nt | i | nt | nt
COc1ccc(N2Cc3cccc(C(=O)N4CCN(C(=O)c5ccco5)CC4)c3C2=O)cc1 | i | i | i | i | 17.8µM | i
COc1ccccc1C(c1nnnn1CCc1ccccc1)N1CCN(c2ccccc2)CC1 (configuration not stated) | i | i | i | i | i | i
COC(=O)C1=C(C(=O)OC)SC(=C2C(=S)C(C)(C)N(C(=O)C(C)C)c3ccccc32)S1 | i | i | i | ? | i | i
CCC(=O)NC(c1ccccc1)c1cccs1 (configuration not stated) | nt | nt | nt | i | nt | nt
O=C(Nc1ccc(Cl)c(C(F)(F)F)c1)NC1CC2CCCC(C1)N2C1CC1 (configuration not stated) | i | 3.2µM | i | i | i | i
COc1cccc(-n2c(SCc3cc(=O)oc4cc(O)c(O)cc34)nc3ccccc3c2=O)c1 | i | i | i | 7.1µM | i | i
C/C=C/c1ccc(OCCCCN2CCN(CC)CC2)c(OC)c1 | i | ? | i | ? | i | i
CC(=O)C1=C(O)C(=O)N(c2nccs2)C1c1ccccc1 (configuration not stated) | i | i | i | 8.9µM | i | i
O=C(c1ccc2nc(N3CCCCC3)sc2c1)N1CCN(Cc2ccc3c(c2)OCO3)CC1 | i | 10µM | i | i | i | i
Cc1cc(Cl)ccc1S(=O)(=O)N(Cc1cccnc1)C1CC1 | nt | nt | nt | i | nt | nt
CSc1nc2cc(Oc3cccc(Cl)c3Cl)c(Cl)cc2[nH]1 | i | 11µM | i | i | i | i
CC(C)(C)c1ccc(NC(=O)NC2CCCc3ccccc32)cc1 (configuration not stated) | i | 3.2µM | i | i | i | i
COc1cc(Nc2ccccn2)cc(C(=O)Nc2cccc(C(F)(F)F)c2)c1 | i | 11µM | i | i | i | i
C[C@H](CCC(=O)O)[C@H]1CCC2C3CC[C@@H]4C[C@H](O)CC[C@]4(C)C3CC[C@@]21C (some centres not stated) | nt | nt | nt | i | nt | nt
CN(C)CCCNC(=S)NCC(c1ccc(Cl)cc1Cl)c1c[nH]c2ccccc12 (configuration not stated) | i | ? | i | ? | ? | i
N#Cc1c(SCCN2CCOCC2)nc(N2CCCCC2)c2c1CCCC2 | nt | nt | nt | 0.79µM | nt | nt
CSc1ccc(CN(C)C(=O)c2cccc(S(=O)(=O)N3CCN(Cc4ccccc4)CC3)c2)cc1 | i | 11.2µM | i | i | i | i
CC(C)NC(=O)c1ccccc1-c1ncc(-c2ccc(F)cc2)o1 | nt | nt | nt | i | nt | nt
O=C(CCC1CCCC1)NCC12CC3CC(CC(C3)C1)C2 | nt | nt | nt | i | nt | nt
CC(C(=O)Nc1ccccc1)n1nc(-c2ccccc2)c2c(c1=O)CCCC2 (configuration not stated) | nt | nt | nt | i | nt | nt
CCc1ccc(-c2c(C)sc(N)c2C#N)cc1 | nt | nt | nt | 28.2µM | nt | nt
Cc1noc(C(C)N2CCN(c3oc(C4CC4)nc3C#N)CC2)n1 (configuration not stated) | nt | nt | nt | i | nt | nt

Source: PubChem BioAssay
